A short description of experiment [1]: small molecules captured by biotinylated probe aFSTL3 – biochemical, small-molecule microarray, fluorescence 635/667, stem cell growth factor project, primary screen (AID 1064).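 Also: measures binding of the biotinylated anti-FSTL3 antibody to printed compounds.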 Particulars: higher = more signal.
A short description of experiment [2]: binders from COS7 lysate, DM2A8 probe, primary screen, torsin A project, cell lysate, small-molecule microarray, fluorescence 635/667 (AID 1065). To be noted: higher = more signal, COS7 lysate expressing mutant human TOR1A.
A short description of experiment [3]: small molecules captured by biotinylated probe aFGF2 – biochemical, small-molecule microarray, fluorescence 635/667, stem cell growth factor project, primary screen (AID 1067).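 Also: measures binding of biotinylated aFGF2 protein to printed compounds on slides; z-score merges feature fluorescence and signal-to-noise across triplicate slides.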 To be noted: higher = more signal.
Experiment [4] in a line: small molecules captured by biotinylated probe aFGF10 – biochemical, small-molecule microarray, fluorescence 635/667, stem cell growth factor project, primary screen (AID 1071).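 Also: score merges 667 nm spot intensity and signal to noise from triplicate slides.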 To be noted: higher = more signal.
Experiment [5] addresses Neurogenic locus notch homolog protein 2 (Homo sapiens) (UniProt Q04721). In words: small molecules binding Notch2 protein – biochemical, small-molecule microarray, 635 nm fluorescence, stem cell growth factors, primary screen (AID 1073). Particulars: higher = more signal.
Experiment [6] deals with Pro-neuregulin-1, membrane-bound isoform (Homo sapiens) (UniProt Q02297). Description: small molecules binding neuregulin-1 protein – biochemical, small-molecule microarray, fluorescence 635/667, psychiatric disease protein project, primary screen (AID 1075).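 Also: score combines 667 nm spot fluorescence with signal to noise.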 To be noted: NRG1 binding, 635 nm fluorescence, higher = more signal.
Chain of Pro-neuregulin-1, membrane-bound isoform (Homo sapiens) (Q02297 whole entry, looked up, the tested form may be a part, canonical isoform): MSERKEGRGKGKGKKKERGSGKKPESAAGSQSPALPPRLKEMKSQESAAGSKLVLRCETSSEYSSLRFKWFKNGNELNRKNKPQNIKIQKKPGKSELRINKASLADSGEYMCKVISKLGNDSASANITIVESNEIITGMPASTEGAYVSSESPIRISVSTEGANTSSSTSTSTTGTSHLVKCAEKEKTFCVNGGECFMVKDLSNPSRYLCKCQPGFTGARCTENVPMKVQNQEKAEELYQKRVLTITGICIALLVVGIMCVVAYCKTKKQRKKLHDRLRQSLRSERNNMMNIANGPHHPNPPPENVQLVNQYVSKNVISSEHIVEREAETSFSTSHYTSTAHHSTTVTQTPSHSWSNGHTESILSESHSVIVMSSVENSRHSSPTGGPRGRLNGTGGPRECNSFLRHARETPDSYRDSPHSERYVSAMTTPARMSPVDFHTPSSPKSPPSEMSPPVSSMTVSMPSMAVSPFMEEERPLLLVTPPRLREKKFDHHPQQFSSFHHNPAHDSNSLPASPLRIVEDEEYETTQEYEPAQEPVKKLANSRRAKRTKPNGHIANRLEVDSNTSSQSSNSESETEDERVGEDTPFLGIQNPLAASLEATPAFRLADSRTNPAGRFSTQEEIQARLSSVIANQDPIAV
Experiment [7] concerns Neuregulin-1 EGF-like domain. Description: small molecules binding NRG1 EGF domain – biochemical, small-molecule microarray, 635 nm fluorescence, primary screen (AID 1081).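 Also: binding of the protein to compounds printed on small-molecule microarray slides.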 To be noted: higher = more signal.
The nature of experiment [8]: FRG1 expression reporter modulators in myotubes – cell-based, C2C12 myotubes, firefly/Renilla luciferase, luminescence, FRG1 inhibition for FSHD, primary screen (AID 1084). Particulars: FRG1 promoter luciferase, higher = more signal, called active from +8 up or from −8 down.
Experiment [9] in a line: small molecules captured by biotinylated probe aFST – biochemical, small-molecule microarray, fluorescence 635/667, stem cell growth factor project, primary screen (AID 1086).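 Also: score merges 667 nm fluorescence with signal-to-noise of each printed compound spot.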 Particulars: higher = more signal.
The nature of experiment [10]: binders of probe aHhip on microarray, primary screen, stem cell growth factor project, biochemical, small-molecule microarray, fluorescence 635/667 (AID 1087).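 Also: score merges spot fluorescence at 667nm with spot signal to noise ratio.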 Particulars: higher = more signal.
For experiment [11], the system named is PRMT1 (protein arginine N-methyltransferase 1). In words: small molecules binding arginine methyltransferase PRMT1 – biochemical, small-molecule microarray, 635 nm fluorescence, primary screen (AID 1088).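 Also: binding of Prmt1 protein to compounds spotted on small-molecule microarray slides.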 To be noted: higher = more signal.
The nature of experiment [12]: growth effects on S. cerevisiae YJM789 – YJM789 clinical isolate, OD600, 24 h, basal, primary screen (AID 1089).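 Also: growth of clinical yeast isolate S. cerevisiae YJM 789 seeded 1000 cells per well; test concentration not given here.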 Particulars: higher = more signal, called active from +8 up or from −8 down.
Experiment [13] in a line: S. pombe growth modifiers, basal conditions – strain 972, OD600, 24 h, no modulator, primary screen (AID 1090).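 Also: basal condition with compound alone and no growth modifier present; test concentration not given here.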 To be noted: S. pombe 972 growth, higher = more signal, called active from +8 up or from −8 down.
Experiment [14] in a line: budding yeast growth modifiers under rapamycin – strain BY4716, OD600, 96 h, primary screen (AID 1091). Also: test concentration not given here. Particulars: S. cerevisiae BY4716 + rapamycin, higher = more signal, called active from +8 up or from −8 down.
In experiment [15] the target is Torsin-1A-interacting protein 2 (Homo sapiens) (UniProt Q8NFQ8). In words: small molecules binding lysate-expressed LULL1 – cell lysate, human LULL1 lysate, 635/667 nm fluorescence, primary screen (AID 1092).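 Also: probe is lysate of COS7 cells overexpressing human LULL1; score merges per-feature 667 nm fluorescence with signal-to-noise.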 To be noted: small-molecule microarray, hLULL1 lysate binding, 635 nm fluorescence; higher = more signal.
Chain of Torsin-1A-interacting protein 2 (Homo sapiens) (Q8NFQ8 whole entry, looked up): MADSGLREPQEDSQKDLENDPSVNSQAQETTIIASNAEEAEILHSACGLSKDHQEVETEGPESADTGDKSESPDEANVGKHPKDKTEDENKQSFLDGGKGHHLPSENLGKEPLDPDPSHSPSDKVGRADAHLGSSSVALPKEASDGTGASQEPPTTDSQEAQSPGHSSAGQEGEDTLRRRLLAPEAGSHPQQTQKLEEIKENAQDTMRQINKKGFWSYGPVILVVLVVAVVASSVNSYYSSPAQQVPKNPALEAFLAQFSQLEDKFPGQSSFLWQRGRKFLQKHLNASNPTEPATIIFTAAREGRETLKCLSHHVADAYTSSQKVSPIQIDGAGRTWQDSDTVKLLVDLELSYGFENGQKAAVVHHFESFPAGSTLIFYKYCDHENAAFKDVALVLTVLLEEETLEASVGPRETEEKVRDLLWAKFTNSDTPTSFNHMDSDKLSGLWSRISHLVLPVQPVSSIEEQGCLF
A short description of experiment [16]: optical density change of DRC41 E. coli – strain DRC41, OD650, 24 h, E. coli filamentation project, primary screen (AID 1093).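 Also: MC1000 strain lacking acrAB efflux and sulA so SOS filamentation is blocked; test concentration not given here.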 To be noted: E. coli DRC41 growth, higher = more signal, called active from +8 up or from −8 down.
Experiment [17] is described as follows: probe aLefty2 binding to arrayed compounds – biochemical, biotinylated probe, 635/667 nm fluorescence, primary screen (AID 1094).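 Also: score merges spot fluorescence near 667 nm with spot signal-to-noise ratio.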 To be noted: small-molecule microarray, higher = more signal.
The test system of experiment [18] is Noggin (protein binding on small-molecule microarray). Description: small molecules binding Noggin protein – biochemical, 635/667 nm fluorescence, primary screen (AID 1095).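 Also: score merges 667 nm feature fluorescence with signal to noise over triplicate slides.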 Particulars: 635 nm fluorescence, higher = more signal.
The target in experiment [19] is Neurogenic locus notch homolog protein 3 (Homo sapiens) (UniProt Q9UM47). Description: small molecules binding NOTCH3 protein – biochemical, 635/667 nm fluorescence, primary screen (AID 1096). To be noted: small-molecule microarray, 635 nm fluorescence, higher = more signal.
Experiment [20] is described as follows: probe aEGFR binding to arrayed compounds – biochemical, biotinylated probe, 635/667 nm fluorescence, primary screen (AID 1097).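 Also: probe is a biotinylated anti-EGFR antibody binding compounds printed on slides; score combines fluorescence near 667 nm and signal to noise of each spot.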 Particulars: small-molecule microarray, higher = more signal.

Calls of active or inactive are those of the source.

Chain of Neurogenic locus notch homolog protein 2 (Homo sapiens) (Q04721 whole entry, looked up, canonical isoform): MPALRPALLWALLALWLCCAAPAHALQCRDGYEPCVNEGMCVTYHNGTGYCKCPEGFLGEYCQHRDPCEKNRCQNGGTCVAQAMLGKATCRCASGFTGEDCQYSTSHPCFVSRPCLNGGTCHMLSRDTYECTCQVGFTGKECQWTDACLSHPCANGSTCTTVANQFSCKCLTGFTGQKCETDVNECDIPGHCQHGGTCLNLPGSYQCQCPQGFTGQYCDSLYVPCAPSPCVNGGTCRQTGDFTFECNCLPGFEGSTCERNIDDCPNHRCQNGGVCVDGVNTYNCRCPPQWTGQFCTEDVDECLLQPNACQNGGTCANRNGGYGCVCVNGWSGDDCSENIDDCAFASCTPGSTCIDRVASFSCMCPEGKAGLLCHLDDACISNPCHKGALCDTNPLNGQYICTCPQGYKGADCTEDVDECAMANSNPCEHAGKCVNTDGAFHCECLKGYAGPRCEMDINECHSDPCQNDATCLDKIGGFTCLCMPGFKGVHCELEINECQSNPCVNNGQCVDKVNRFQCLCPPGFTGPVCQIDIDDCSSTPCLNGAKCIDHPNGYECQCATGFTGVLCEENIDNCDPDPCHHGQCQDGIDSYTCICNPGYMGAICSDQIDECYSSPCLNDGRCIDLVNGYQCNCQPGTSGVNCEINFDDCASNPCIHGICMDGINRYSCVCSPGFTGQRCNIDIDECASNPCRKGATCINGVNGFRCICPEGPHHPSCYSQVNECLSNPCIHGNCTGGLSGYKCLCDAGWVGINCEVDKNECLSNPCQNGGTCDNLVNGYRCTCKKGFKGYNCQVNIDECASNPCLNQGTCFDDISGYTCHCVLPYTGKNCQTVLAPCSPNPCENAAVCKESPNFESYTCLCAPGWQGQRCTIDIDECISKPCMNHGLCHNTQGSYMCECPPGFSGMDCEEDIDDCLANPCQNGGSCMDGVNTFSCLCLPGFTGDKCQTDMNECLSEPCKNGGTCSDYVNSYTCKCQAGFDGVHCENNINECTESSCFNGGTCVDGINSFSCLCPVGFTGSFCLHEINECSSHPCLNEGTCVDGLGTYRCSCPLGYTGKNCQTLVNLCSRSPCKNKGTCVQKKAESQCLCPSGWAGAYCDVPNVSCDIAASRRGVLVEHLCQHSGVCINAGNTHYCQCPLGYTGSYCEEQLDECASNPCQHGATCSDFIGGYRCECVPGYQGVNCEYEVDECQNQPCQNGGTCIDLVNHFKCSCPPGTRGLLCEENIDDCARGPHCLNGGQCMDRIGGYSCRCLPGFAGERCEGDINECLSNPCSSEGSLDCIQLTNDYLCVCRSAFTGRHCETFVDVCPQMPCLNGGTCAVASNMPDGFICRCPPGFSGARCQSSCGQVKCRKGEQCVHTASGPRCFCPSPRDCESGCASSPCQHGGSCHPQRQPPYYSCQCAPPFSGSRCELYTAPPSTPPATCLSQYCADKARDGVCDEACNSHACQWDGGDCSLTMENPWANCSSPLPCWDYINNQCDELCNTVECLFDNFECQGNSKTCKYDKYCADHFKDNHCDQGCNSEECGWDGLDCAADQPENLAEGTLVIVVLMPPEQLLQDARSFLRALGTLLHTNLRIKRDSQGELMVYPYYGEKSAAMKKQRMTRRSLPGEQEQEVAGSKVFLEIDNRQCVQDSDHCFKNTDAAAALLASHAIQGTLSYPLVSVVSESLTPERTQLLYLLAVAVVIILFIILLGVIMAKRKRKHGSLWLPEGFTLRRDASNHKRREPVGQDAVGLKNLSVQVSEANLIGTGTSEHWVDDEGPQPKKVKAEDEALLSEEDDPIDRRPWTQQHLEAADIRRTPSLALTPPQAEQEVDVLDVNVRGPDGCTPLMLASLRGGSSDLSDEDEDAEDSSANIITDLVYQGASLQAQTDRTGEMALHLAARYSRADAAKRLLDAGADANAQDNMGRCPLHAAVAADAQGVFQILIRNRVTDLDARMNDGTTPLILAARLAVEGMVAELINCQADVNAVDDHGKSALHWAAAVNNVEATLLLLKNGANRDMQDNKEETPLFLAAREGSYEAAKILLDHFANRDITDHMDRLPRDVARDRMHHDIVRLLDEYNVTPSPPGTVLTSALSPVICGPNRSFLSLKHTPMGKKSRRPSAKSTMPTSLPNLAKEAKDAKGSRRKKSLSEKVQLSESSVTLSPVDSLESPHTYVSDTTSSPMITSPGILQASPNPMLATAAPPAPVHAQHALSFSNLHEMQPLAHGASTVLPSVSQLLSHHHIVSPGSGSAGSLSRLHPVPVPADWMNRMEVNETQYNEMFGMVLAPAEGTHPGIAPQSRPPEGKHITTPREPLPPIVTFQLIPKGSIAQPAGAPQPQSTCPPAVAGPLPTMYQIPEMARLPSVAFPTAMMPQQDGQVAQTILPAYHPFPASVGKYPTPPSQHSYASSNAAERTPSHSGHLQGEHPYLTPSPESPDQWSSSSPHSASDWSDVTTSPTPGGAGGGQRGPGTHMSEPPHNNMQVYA

For `[N-]=[N+]=Nc1ccccc1[C@@H]1OC(c2ccc(OCCCO)cc2)=N[C@]1(Cc1ccccc1)C(=O)NCC(O)CO` (stereo not given in full), the composite z-score in [1] was 1.45; in experiment [2], 2.11; in experiment [3] it was 0.148; in experiment [4], 0.881; in experiment [5], 0.138; in experiment [6], 1.66. Moreover, the composite z-score was 1.06 in experiment [7]; 1.25 in [9]; 0.28 in [10]; 1.55 in [11]; 2.65 in experiment [15]; 0.589 in experiment [17]. Further, the figures for the composite z-score in experiment [18], in experiment [19] and in experiment [20] were 0.244, 0.0643 and 0.206, respectively. Besides, the z-score in [8] is -0.992 (inactive); in [12] it was -0.281 (inactive); in experiment [13] it was -1.4 (inactive); in experiment [14] it was 1.32 (inactive); in experiment [16], 1.05 (inactive).

With `C=CCC(OC(C)=O)[C@@H]1[C@@H](N(Cc2cc3ccccc3o2)C(=O)c2ccc(C)cc2)c2cc(OCCCO)ccc2N1C(=O)Cc1ccc(OC)cc1` (stereo not given in full), the composite z-score in experiment [1] was -0.18; in [2], 0.0811; in experiment [3] it was -0.0878; in [4] it was -0.0177; in experiment [5], 0.0335; in [6], -0.433. Also, the composite z-score was -0.0742 in [7]; 0.277 in experiment [9]; -0.0645 in experiment [10]; 0.23 in experiment [11]; 0.692 in experiment [15]; 0.0761 in experiment [17]. Also, the composite z-score in [18] is -0.0512; in experiment [19], 0.233; in [20], -0.15. Besides, the z-score was 0.443 (inactive) in experiment [8]; 0.0303 (inactive) in experiment [12]; -0.841 (inactive) in experiment [13]; -0.131 (inactive) in [14]; 1.21 (inactive) in experiment [16].

As to `CC(C)Cc1ccc(CN2CC[C@@H](NC(=O)Nc3ccccc3)C2)cc1`, the composite z-score in experiment [1] was -0.0474; in experiment [2] it was -0.0461; in [3] it was -0.173; in experiment [4] it was 0.118; in [5] it was -0.3; in experiment [6] it was -0.54. The composite z-score in experiment [7] was -0.0603; in experiment [9], -0.275; in experiment [10], 0.0505; in experiment [11], -0.785; in [15], -0.389; in experiment [17] it was -0.138. In addition, the composite z-score in [18] was -0.0751; in experiment [19] it was -0.963; in experiment [20], -0.0214. Further, the z-score in [8] is -0.445 (inactive); in experiment [12], -21.2 (active); in [13], -21.2 (active); in [14], -4.26 (inactive); in experiment [16], -0.817 (inactive).

On to `O=C1N(Cc2ccccc2)Cc2ccccc2[C@@H]2OC(c3ccc(OCCCO)cc3)=N[C@]12CCS(=O)(=O)c1ccccc1`, for which the composite z-score was 0.184 in [1]; -0.0546 in experiment [2]; 0.0247 in experiment [3]; 0.379 in experiment [4]; 1.28 in experiment [5]; 1.48 in [6]. In addition, the composite z-score was 1.32 in experiment [7]; 0.297 in experiment [9]; -0.171 in experiment [10]; 1.57 in experiment [11]; 2.96 in experiment [15]; 0.228 in experiment [17]. The composite z-score is 0.49 in experiment [18], 0.763 in experiment [19] and 0.209 in experiment [20]. For the same molecule, the z-score in [8] was -3.35 (inactive); in experiment [12] it was 1.01 (inactive); in experiment [13], 1.41 (inactive); in experiment [14], 14.9 (active); in experiment [16] it was 0.0267 (inactive).

With `CN1C(=O)C2C=CC(C(O)c3cccc4ccccc34)N(N3CCCCC3)C2C1=O` (stereo not given), the composite z-score is 0.827 in experiment [1]; 1.12 in experiment [2]; -0.0122 in [3]; 0.691 in experiment [4]; 1.48 in experiment [5]; 1.67 in experiment [6]. In addition, the composite z-score in experiment [7] is 1.19; in experiment [9], 0.785; in [10], 0.0873; in experiment [11], 1.55; in [15] it was 2.86; in experiment [17], 0.101. Moreover, the results for the composite z-score in experiment [18], in experiment [19] and in experiment [20] were 0.354, 1.1 and 0.299, respectively. Moreover, the z-score in [8] was 1.09 (inactive); in [12] it was -0.0899 (inactive); in [13] it was 1.13 (inactive); in [14], 0.579 (inactive); in experiment [16], -1.09 (inactive).

As to `CN1C(=O)C2C=CC(C(O)COCc3ccccc3)N(N(c3ccccc3)c3ccccc3)C2C1=O` (stereo not given), the composite z-score in experiment [1] is 0.0199; in experiment [2] it was -0.177; in experiment [3], 0.0472; in experiment [4] it was 0.631; in experiment [5], 1.55; in experiment [6], 1.29. Besides, the composite z-score in experiment [7] was 1.03; in [9] it was 1.1; in experiment [10], -0.0563; in experiment [11], 0.482; in [15] it was 2.11; in [17], 0.388. In addition, the composite z-score was -0.419 in experiment [18], 0.894 in experiment [19] and 0.726 in experiment [20]. Moreover, the z-score in experiment [8] was 0.0958 (inactive); in [12], 0.298 (inactive); in experiment [13] it was -1.86 (inactive); in experiment [14], 0.544 (inactive); in experiment [16] it was -0.0181 (inactive).

The values above are taken from PubChem BioAssay.
